# UbGFP stabilizer: Ubiquitin-GFP Assay; 67,000 tested, under 10 active; Ubiquitin-GFP reporter cells, proteasome inhibition, GFP fluorescence; response scale: untreated = 0%, 10 µM MG-132 = 100%; Potency, µM (top dose mostly 45.9 µM), for inactives: at the highest dose activation (GFP accumulation), most hits filed as activators; active = well fitted activation curve with a large enough effect, not every such curve was filed as active; inconclusive = small, poorly fitted or top-dose-only effect, or another doubt; inactive = no such curve, though single readings can be large or run the other way; also: potency is read from the fitted curve at half-maximal effect
#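 U2OS Ub(G76V)-GFP reporter; O/N plating, 0.5% FBS; cpd 46 uM–2.9 nM, 4 h, 37 °C; GFP+ cell count, 488/515 nm; norm. to basal vs 10 uM MG-132; CRC fit.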
# TSHR ag: qHTS Assay for Agonists of the Thyroid Stimulating Hormone Receptor; Potency, µM (top dose mostly 57.1 µM), for inactives: at the highest dose activation, most hits filed as activators; Thyrotropin receptor (Homo sapiens), P16473; HEK293-CNG-TSHR cells (CNG channel as cAMP sensor), membrane potential dye, cAMP; actives 0.48% (n = 73,000); active = well fitted activation curve with a large enough effect in the main read-out, with a control signal flat, not every such curve was filed as active; inconclusive = small, poorly fitted or top-dose-only effect, or a change in a side signal; inactive = no such curve, though single readings can be large or run the other way; % of control where 0% means no effect;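 also: the control signal comes from parental cells without the receptor; potency is read from the fitted curve at half-maximal effect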
# Target sequence (P16473 whole entry, looked up): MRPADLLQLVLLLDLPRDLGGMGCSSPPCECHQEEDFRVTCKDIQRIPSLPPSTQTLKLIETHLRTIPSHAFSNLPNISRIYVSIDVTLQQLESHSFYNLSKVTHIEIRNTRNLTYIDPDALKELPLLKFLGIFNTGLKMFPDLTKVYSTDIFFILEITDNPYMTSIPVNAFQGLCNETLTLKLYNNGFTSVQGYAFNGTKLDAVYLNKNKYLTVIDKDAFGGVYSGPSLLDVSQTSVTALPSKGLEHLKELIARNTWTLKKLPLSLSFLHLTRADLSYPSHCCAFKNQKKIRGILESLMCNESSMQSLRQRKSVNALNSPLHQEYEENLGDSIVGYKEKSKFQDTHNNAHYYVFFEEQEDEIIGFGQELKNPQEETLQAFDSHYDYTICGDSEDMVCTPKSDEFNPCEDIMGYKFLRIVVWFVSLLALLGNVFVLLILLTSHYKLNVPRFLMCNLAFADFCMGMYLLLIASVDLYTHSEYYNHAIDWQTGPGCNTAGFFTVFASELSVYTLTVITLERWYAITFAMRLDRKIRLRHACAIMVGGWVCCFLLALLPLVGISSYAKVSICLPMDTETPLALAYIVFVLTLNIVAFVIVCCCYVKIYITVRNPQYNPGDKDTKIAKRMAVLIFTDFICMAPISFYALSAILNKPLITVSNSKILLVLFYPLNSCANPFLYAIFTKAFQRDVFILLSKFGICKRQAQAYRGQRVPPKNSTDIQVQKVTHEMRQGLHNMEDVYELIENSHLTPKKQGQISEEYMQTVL
#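 HEK 293 cells stably expressing TSHR and a cAMP-gated CNG channel; parental CNG-only cells as counterscreen. Cells preloaded 60 min with membrane potential dye plus 100 uM RO 20-1724, then compound 30 min; fluorescence read at 590 nm.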
# GFP derepression: qHTS Assay for Epigenetic Modulators | actives 0.09% (n = 68,000) | AID 597, 2007 | Potency, µM (titrated, usually from 46.1 µM), for the others: at the highest dose GFP derepression (activation) | mouse C127i GFP locus derepression, cytometry, 30 h; also: % of control where 0% means no effect
#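 Murine C127i mammary cells carrying a silenced, stably integrated CMV-driven GFP reporter were treated with compound for 30 hours at 37 C. After PBS washes, GFP-positive cells were counted by laser-scanning microplate cytometry.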
# HBB splicing: qHTS Assay for Modulators of Hemoglobin Beta Chain Splicing; Potency, µM (series often up to 46.1 µM), for inactives: at the highest dose activation, hits mostly activators; HBB splicing reporter cell assay, activation; EGFP reporter with mutant IVS2-654 intron; response scale: normalised to 500 nM splice-correcting PNA; actives 0.06% (n = 65,000); also: potency is read from the fitted curve at half-maximal effect; 0% is about no effect
#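 Compounds were applied for 2 days to HeLa EGFP-654 cells, 500/well in Optimem with 2% FCS. The reporter's EGFP is disrupted by mis-splicing of beta-globin intron IVS2-654. Readout: summed well GFP fluorescence from 488 nm laser scanning; reference was 500 nM antisense […] 654 PNA.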
# HEK293 cAMP cs: qHTS Assay for Agonists of the Thyroid Stimulating Hormone Receptor: Activators of Intracellular cAMP Concentrations in Parental HEK 293; parental HEK293 CNG cAMP sensor, membrane potential fluorescence; Potency, µM (highest dose often 57.1 µM), for the others: at the highest dose activation, most hits filed as activators; actives 2.5% (n = 73,000); AID 938, 2007; also: potency is read from the fitted curve at half-maximal effect; % of control where 0% means no effect; nearly all actives have a fitted effect of over 55% in size
#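 Parental HEK 293 cells stably expressing a cAMP-gated CNG channel were loaded with membrane potential dye containing 100 uM RO 20-1724 for 60 min. Compound added for 30 min; depolarization read as fluorescence intensity at 590 nm.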
# ERK AVP inh: qHTS Assay for Inhibitors of the ERK Signaling Pathway using a Homogeneous Screening Assay. HEK293-V1b, vasopressin-stimulated pERK AlphaScreen. Potency, µM (top dose mostly 57.5 µM), without a hit: at the highest dose activity, negative = inhibition, most hits filed as inhibitors. actives 0.99% (n = 72,000); also: potency is read from the fitted curve at half-maximal effect; % is scaled to controls: 0 for no effect and ±100 for the full control effect; nearly all actives have a fitted effect of over 55% in size
#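 Phosphorylated ERK1/2 detected via AlphaScreen bead proximity in lysates of V1b-expressing HEK293 cells given 25 nM vasopressin for 5 min after 30 min compound exposure (37 °C). AC50 from Hill equation; basal DMSO 0%, vasopressin 100%.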
# Starred values were filed as active, the others as inactive; ? = inconclusive; nt = not tested or not shown; [ ] = dose if it differs, or a comment. The list is not random: actives were taken first. Their share in the collection is about 3.8%. Unless noted, calls follow the shape of the dose curve; as a rule, active = well fitted curve in the direction sought with a large enough effect; inconclusive = small, poorly fitted or top-dose-only effect, or another doubt; inactive = no such curve, though single readings can be large; an effect the other way counts as inactive or inconclusive.
SMILES,UbGFP stabilizer,TSHR ag,GFP derepression,HBB splicing,HEK293 cAMP cs,ERK AVP inh
CCCCn1c(NC(=O)c2ccccc2)nc2ccccc21,-12%,?,1%,-7%,32µM*,-9%
Cc1nc(SCC(=O)Nc2ccc3c(c2)OCCO3)c2oc3ccccc3c2n1,-2%,4µM*,0%,-2%[57.5 µM],20%,?
CC(C)OC(=O)CSc1nnc(Cc2ccccc2)n1Cc1ccco1,-2%,?,-3%,nt,5µM*,-17%
CCOc1ccc(-c2nc(C#N)c(N3CCN(Cc4ccccc4)CC3)o2)cc1,0%,25%,2%,-1%,9%,16µM*
COc1cc(C2N(c3cccc(Cl)c3)C(=O)C3CCCN32)cc(OC)c1OC (stereo not given),-10%,-4%,-3%,1%,18%,-10%
Cc1cccc(CNc2ncnc3ccc(-c4cccc(NS(C)(=O)=O)c4)cc23)c1,-1%,nt,-3%[9.22 µM],-3%,23%,25µM*
COc1ccc(-n2c(=O)c(C)nc3cnc(Oc4cccc(Cl)c4)nc32)cc1,-3%,?,0%[9.22 µM],2%,16µM*,2%
COC(=O)c1ccccc1NC(=O)CN1CCC(NC(=O)c2ccc(C)cc2)CC1,1%,?,-2%,nt,?,-8%
CN1CCN(c2ncc3nc(-c4cccs4)c(=O)n(Cc4ccc(F)cc4)c3n2)CC1,?,?,4µM*,?,?,20%
O=C1CCC(=O)N1CN(C(=O)c1ccco1)c1ccccc1,-7%,-1%,6%,1%[1.84 µM],5%,5%
CCOC(=O)c1c2c(n3ccccc13)C(=O)c1ccccc1C2=O,-9%[9.17 µM],-12%[11.4 µM],7%[9.22 µM],3.2µM*,-9%[11.4 µM],?
Clc1c(CSc2nc3ccccc3o2)nc2sccn12,0%,?,2%,0%,32µM*,-2%
CCC(c1nnnn1Cc1cccs1)N1CCN(C2CCCC2)CC1 (stereo not given),2%,?,-2%,1%[57.5 µM],5µM*,2%
CCOc1ncccc1C(=O)Nc1ccccc1C(=O)NCc1ccc2c(c1)OCO2,-3%,?,0%,0%,?,-24%
O=c1c2cnn(-c3ccccc3)c2nc(-c2ccco2)n1-c1ccccc1,-8%,?,-2%,-1%[9.22 µM],20µM*,?
CCCCCn1c(=N)n(CC(O)COc2ccccc2OC)c2ccccc21 (stereo not given),7%,?,nt,-1%,?,13µM*
CN(C)c1ccc(NC(=S)c2ccccn2)cc1,-4%,-28%,?,-5%,-15%,16µM*
CCOCC(=O)Nc1c(C(=O)Nc2ccccc2OC)oc2ccccc12,7%,?,2%,-1%,25µM*,22%
O=C(O)CC[P+](c1ccccc1)(c1ccccc1)c1ccccc1,-2%[9.17 µM],?,3%[9.22 µM],4%[9.22 µM],3.2µM*,1%[11.5 µM]
COc1ccc(C(=O)n2c(-c3ccco3)nc3ccccc32)cc1,4%,?,0%,1%[1.84 µM],25µM*,-16%
N#Cc1c(SCC(N)=O)nc(-c2ccccc2)c2c1CCCC2,nt,?,5%,0%[0.369 µM],20µM*,-28%
Cc1cccc(OCc2nnc(SCc3cc(=O)n4cc(Br)ccc4n3)o2)c1,0%,?,6%,0%[57.5 µM],13µM*,-9%
CC1(C)[C@@H]2CC[C@]1(C)[C@@H](OC(=O)/C=C\c1ccccc1)C2,-2%[9.17 µM],6%[11.4 µM],18%[9.22 µM],-1%[9.22 µM],4%[11.4 µM],-2%[11.5 µM]
O=C1C2[C@@H](c3ccccc3)N[C@@H](c3ccccc3)C1[C@H](c1ccccc1)N[C@H]2c1ccccc1,-3%[9.17 µM],-1%[11.4 µM],4%[9.22 µM],5%[9.22 µM],1%[11.4 µM],-25%[11.5 µM]
Cc1cc(C)nc(N2CCN(c3nnnn3-c3ccccc3)CC2)n1,-5%,?,1%,-4%,?,11%
SMILES,UbGFP stabilizer,TSHR ag,GFP derepression,HBB splicing,HEK293 cAMP cs,ERK AVP inh
CN(C)c1ncc2nc(-c3ccc(Cl)cc3)c(=O)n(Cc3ccc(F)cc3)c2n1,0%,-7%,8%[9.22 µM],2%,6%[0.457 µM],2%
Cc1ccc(C(=O)CSc2nnc(COc3cccc(C)c3)o2)cc1,7%,?,3%,nt,?,4%
CC(=O)OC[C@@H]1O[C@@H](O/N=C2/C[C@@H](O)[C@@H](O)[C@@H]3[C@@H]4C(=O)N(C[C@@H]5CCCO5)C(=O)[C@H]4CC[C@H]23)[C@H](OC(C)=O)[C@H](OC(C)=O)[C@@H]1OC(C)=O,nt,-1%[11.4 µM],nt,2%[9.22 µM],-3%[11.4 µM],5%[11.5 µM]
COc1ccc(OC2C(O)COC2/C=C/c2ccccc2)cc1 (stereo not given),nt,2%[11.4 µM],nt,0%[9.22 µM],-4%[11.4 µM],-11%[11.5 µM]
Cn1c(=O)c2c(nc(N3CCNCC3)n2Cc2cccc3ccccc23)n(C)c1=O,-4%,-9%,-2%,nt,2%,1%
CCc1c2c(nc3ccc(OC)cc13)COC2,nt,25%,nt,6%,11%,-16%
COC(=O)c1ccccc1NC(=O)CN1CCC(n2nnc3cc(F)ccc32)CC1,1%,?,-1%,nt,25µM*,-21%
COC(=O)C1=C(C)N(Cc2ccccc2)[C@]23O[C@](C(=O)OC)(C(=O)N2C1c1ccccc1)C1CCCC(=O)C13 (stereo not given in full),nt,0%[11.4 µM],nt,1%[9.22 µM],9%[11.4 µM],1%[11.5 µM]
COc1ccc2[nH]c(=O)c(C(c3nnnn3C(C)(C)C)N(Cc3ccco3)CC3CCCO3)cc2c1 (stereo not given),-4%,?,-1%,nt,16µM*,-1%
COc1ccc(NC(=O)N2CC3(CCN(S(C)(=O)=O)CC3)C2)cc1,-9%,0%,-2%[9.22 µM],2%,14%,13%
COc1cc([C@H](O)C(=O)O)ccc1O,2%,nt,-3%,1%,-8%,-3%
COc1ccc(N(CC(=O)Nc2cc(C)on2)S(=O)(=O)c2cc(C)ccc2C)cc1,-2%,25µM*,2%,2%[57.5 µM],27%,-6%
CCCC(c1nnnn1Cc1ccc(F)cc1)N1CCN(C2CCCCC2)CC1 (stereo not given),2%,?,-2%,2%[57.5 µM],?,32µM*
c1ccc(C2=Nn3c(nnc3-c3cc(-c4ccccc4)n[nH]3)SC2)cc1,nt,?,2%,2%[0.369 µM],25µM*,25µM*
COc1ccccc1N1CCN(C(=O)COc2ccc(Cl)cc2)CC1,8%,-10%,1%,-3%,17%,32µM*

# Source: PubChem
